Hit rate of the full screen: of about 350,000 compounds, about 2,100 (0.6%) were called active. Not shown: some 1% with an inconclusive outcome. Shown is part of a subset that was picked to be rich in actives. Unmarked numbers belong to inactive results.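 The calls were made as follows: active = activity change of -60% or lower, but not beyond a set lower limit; inconclusive = change between -60% and -40%, or beyond the set limit; inactive = change above -40%.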
% is scaled to controls: 0 for no effect and ±100 for the full control effect.

Chain of Relaxin receptor 1 (Homo sapiens) (Q9HBX9 whole entry, looked up): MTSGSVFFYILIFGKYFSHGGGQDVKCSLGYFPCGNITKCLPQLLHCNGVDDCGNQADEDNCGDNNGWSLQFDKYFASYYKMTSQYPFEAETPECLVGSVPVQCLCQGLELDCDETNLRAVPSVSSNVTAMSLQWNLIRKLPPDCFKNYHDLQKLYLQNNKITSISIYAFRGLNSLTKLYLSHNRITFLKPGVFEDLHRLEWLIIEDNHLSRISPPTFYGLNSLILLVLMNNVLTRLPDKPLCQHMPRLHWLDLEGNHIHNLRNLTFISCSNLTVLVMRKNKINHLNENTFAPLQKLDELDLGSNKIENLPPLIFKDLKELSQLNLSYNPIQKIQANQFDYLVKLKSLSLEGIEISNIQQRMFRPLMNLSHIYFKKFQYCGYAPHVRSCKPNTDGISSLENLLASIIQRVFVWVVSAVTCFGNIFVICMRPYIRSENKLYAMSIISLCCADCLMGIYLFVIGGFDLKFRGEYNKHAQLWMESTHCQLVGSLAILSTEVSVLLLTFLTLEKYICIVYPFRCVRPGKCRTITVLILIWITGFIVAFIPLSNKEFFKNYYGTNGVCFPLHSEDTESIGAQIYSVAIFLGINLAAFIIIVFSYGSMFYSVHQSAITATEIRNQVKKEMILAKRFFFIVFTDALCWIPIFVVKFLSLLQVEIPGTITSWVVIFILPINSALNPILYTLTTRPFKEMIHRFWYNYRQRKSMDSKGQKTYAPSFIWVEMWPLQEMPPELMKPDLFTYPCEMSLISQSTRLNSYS

The target of this test is Relaxin receptor 1 (Homo sapiens) (UniProt Q9HBX9). Briefly: qHTS Assay for Antagonists of the Relaxin Receptor RXFP1. To be noted: HEK293-RXFP1, relaxin-stimulated cAMP HTRF, 30 min; at 57.5 µM; hits give low values. The source says:
The relaxin hormone is involved in the variety of biological functions in normal tissues and diseases. The role of relaxin is well-established in female reproduction and parturition, mammary gland and endometrial development, maintenance of myometrial quiescence during pregnancy. Relaxin signaling through its G protein-coupled receptor (GPCR) RXFP1 results in ECM remodeling through regulation of collagen deposition, cell invasiveness, proliferation and overall tissue homeostasis. […] Recombinant human relaxin (rhRlx) is currently being tested in clinical trials as a protective agent in congestive heart failure, in treating severe preeclampsia, and as an anti-fibrotic agent in various organs. […] Upon relaxin binding RXFP1 activation leads to the activation of adenylate cyclase (AC) via G?s. cAMP will activate PKA, which phosphorylates many signaling proteins. Thus, detection of cAMP increase is an easy and reliable indication of relaxin receptor activation. To screen for antagonists of the relaxin receptor, a HEK293T cell line stably transfected with RXFP1 was used. RXFP1 activation by relaxin in presence of various concentrations of tested compounds was assayed by changes in cAMP levels as detected with a time-resolved fluorescence energy transfer (TR-FRET) cAMP detection kit.
For the primary screening, we used HTRF(R) (Homogenous Time-Resolved Fluorescence) cAMP HiRange assay (Cisbio Bioassays, 62AM6PEJ). Presence of cAMP in the cell lysate disrupts binding between the Cryptate-labeled anti-cAMP and d2-labeled cAMP pair, leading to a decrease in TR-FRET signal. The libraries were screened at two doses (57microM and 11microM), followed by a confirmation of the hits at 7-point serial dilution in the range of final concentrations [57microM - 78nM]. Data were normalized to the controls for basal activity (buffer only) and 100% activity (5 nM porcine relaxin). The EC50 values were determined from concentration-response data modeled with the standard Hill equation. NCGC Assay Protocol Summary: HiHEK (Hawaiian HEK293 LGR7 stably transfected with human RXFP1) were grown in the following media: DMEM+10%FBS+Pen/Strep + Geneticin (1mg/ml). For the assay, the cells were seeded in DMEM+Pen/Strep (with no serum & selective antibiotics) at 2,100 cells/ 3microl/well with MultiDrop Combi dispenser (Thermo Scientific, Logan, UT) onto white tissue culture treated solid bottom1536-well plates (Greiner #789173-F) and allowed to attach/recover overnight at 37 degrees C, 5% CO2. Next, 23nl/well of compound solutions in DMSO were transferred into wells with a pintool (Kalypsis, San Diego, CA). […] EC80 (relaxin at 50pM final concentration) was dispensed to the rest of the plate except columns 1&2 which were used as a negative control (EC0, buffer only), 1microl/well also. The cells were stimulated by relaxin in the presence of compounds for 30 minutes at 37 degrees C, 5% CO2. The detection reagents were prepared individually by dilution in Lysis buffer (supplied with the assay kit) just prior to dispensing. 1microl/well of cAMP-d2 and 1microl/well anti-cAMP-Eu3+-Cryptate antibodies were added simultaneously with BioRAPTR FRDtrade mark Workstation (Beckman Coulter). The plates were incubated at ambient temperature for 30 minutes and, then, FRET signal was read on Envision plate reader (PerkinElmer, Waltham, MA), at wavelengths 340nm (excitation), 615nm & 665nm (emission of donor and acceptor channels respectively).
As for `O=S(=O)(O)C(F)(F)C(F)(F)C(F)(F)C(F)(F)F`, the activity change, negative = inhibition was 19.3%.
On to `O=C1NC(=O)C(Cc2ccccc2)C(=O)N1`, for which the activity change, negative = inhibition is 13.2%.
As for `C[C@H]1CN([C@@H](C)CO)C(=O)CCCn2nncc2CO[C@H]1CN(C)C(=O)Oc1ccccc1`, the activity change, negative = inhibition was -9.78%.
In the case of `CC1=C(C(=O)O)N2C(=O)[C@@H](N)[C@H]2SC1`, the activity change, negative = inhibition is 7.08%.
As for `CC(=CCOc1ccc2ccc(=O)oc2c1)C1=CC(=O)C(C)(C)O1`, the activity change, negative = inhibition was 1.36%.
With `O=C1NC(=O)N(c2ccccc2)C(=O)/C1=C/c1ccc([N+](=O)[O-])s1` the figure was -11.7%; with `COc1cccc(N2C(=O)NC(=O)/C(=C\c3cn(C)c4ccccc34)C2=O)c1`, 1.09%.
On to `Cc1cc(/C=C2/C(=O)NC(=O)N(Cc3ccco3)C2=O)c(C)n1-c1ccc(C(=O)O)cc1`, for which the activity change, negative = inhibition is 7.49%.
To `CCCOC(=O)c1cncn1C(C)c1ccccc1` (stereo not given) belongs 12.5%.
Turning to `O=C1NC(=O)N(Cc2ccco2)C(=O)/C1=C\c1ccc(-c2ccc(F)cc2)o1`, the activity change, negative = inhibition was -116% (active).
With `O=c1c2ccccc2nc(CBr)n1-c1ccc(Cl)cc1`, the activity change, negative = inhibition was 8.62%.
In the case of `CC1N=C(N)OC1c1ccccc1` (stereo not given), the activity change, negative = inhibition is 7.33%.
In the case of `O=C1NC(=O)C(CCOc2ccccc2)(CCc2ccccc2)C(=O)N1`, the activity change, negative = inhibition is 1.73%.
To `CCCCCCCCCCCCn1ccc(=N)cc1` belongs -73.7% (active); to `c1cc2c(c(NC3=NCCCS3)c1)CCCC2`, 4.47%.
In the case of `CC(c1ccccc1)(c1ccccc1)c1ccncc1`, the activity change, negative = inhibition was -80.6% (active).
Consider `CCCCC1C(=O)NC(=O)N(C2CCCCC2)C1=O` (stereo not given), for which the activity change, negative = inhibition was -10.8%.
`COC(=O)C1=C(c2ccc(OCc3ccccc3)cc2)C[C@@H]2CC[C@H]1N2C(=O)NCc1ccc(Cl)cc1`: the activity change, negative = inhibition is -0.858%.
With `O=C1NC(=O)N(Cc2ccco2)C(=O)/C1=C\c1cccn1CCOc1ccccc1` the figure was 2.7%.
Consider `CCC1(CC(C)c2ccccc2)C(=O)NC(=O)NC1=O` (stereo not given), for which the activity change, negative = inhibition was -60.5% (active).
Consider `COc1ccc(C2C=C(C)Oc3c2c(=O)oc2ccccc32)cc1OC` (stereo not given), for which the activity change, negative = inhibition is -2.25%.
`C[C@H]1CN([C@@H](C)CO)C(=O)CCCn2nncc2CO[C@H]1CN(C)C(=O)Oc1cccc2ccccc12`: the activity change, negative = inhibition is 3.41%.
With `Cc1cccc(N2C(=O)NC(=O)/C(=C\c3cnn(-c4ccccc4)c3)C2=O)c1` the figure was -97.1% (active); with `Cc1ncoc1C(=O)NCC1=C(c2cccc3ccccc23)C[C@@H]2CC[C@H]1N2Cc1ccco1`, -0.31%; with `CO[C@]12CC[C@@]3(C[C@@H]1[C@](C)(O)C(C)(C)C)[C@@H]1Cc4ccc(O)c5c4[C@@]3(CCN1CC1CC1)[C@H]2O5`, -34%.

The record behind these values is PubChem BioAssay AID1259400 (National Center for Advancing Translational Sciences (NCATS), 2018).
